Source: PubChem (National Center for Advancing Translational Sciences (NCATS))
Sm TGR block – S. mansoni TGR enzyme inhibition; Q962Y6; purified TGR, DTNB reduction, TNB absorbance 405 nm; Potency, µM (titrated, usually from 114 µM), for inactives: at the top dose activity change, negative = inhibition, actives largely listed as inhibitors; 360,000 compounds, 3% hits; AID 485364; also: nearly all actives have a fitted effect of over 60% in size
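First, TGR (20 nM dispensed) and NADPH were mixed with compound. Second, a 15 min room-temperature incubation followed. Third, further NADPH and then DTNB were added to start the reaction. Finally, TNB absorbance was monitored kinetically.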
FMDV antiviral – foot and mouth disease virus antiviral activity. FMDV antiviral cell-based qHTS. Potency, µM (highest dose often 57.9 µM), inactives show at the highest dose activity change, negative = inhibition, hits mostly inhibitors. 410,000 compounds, 1.2% hits. AID 1159524; calls by dose curve; tested in HEK293T cells; also: read-out not given here; nearly all actives have a fitted effect of over 45% in size
Tb PYK inh – T. brucei pyruvate kinase inhibition. Potency, µM (titrated, usually from 76.8 µM), for inactives: at the highest dose activity, negative = inhibition, usual class: inhibitors. TbPYK enzyme, Kinase-Glo Plus ATP luminescence, 45 min. Q57TT1. 410,000 compounds, 0.12% hits; also: nearly all actives have a fitted effect of over 50% in size
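Assay buffer: 50 mM TEA pH 7.2, 100 mM KCl, 10 mM MgCl2, 0.05% BSA, 0.01% Tween-20. Pyruvate kinase from T. brucei plus substrate met compound, then ADP (130 uM final). Luminescence was read post 45 min RT.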
RE007 growth inh – less growth of the S. pombe RE007 Vpr strain. 360,000 compounds, 0.21% hits. Potency, µM (doses to about 92.2 µM), for the others: at the top dose activity change, negative = less growth, hits mostly inhibitors. S. pombe RE007 Vpr strain, BacTiter-Glo ATP luminescence, 24 h. AID 651644; active = well fitted falling curve with a large enough effect; inconclusive = small, poorly fitted or top-dose-only effect; inactive = no such curve, though single readings can be large or run the other way; also: nearly all actives have a fitted effect of over 50% in size
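Fission yeast RE007 carrying one integrated HIV-1 vpr copy, seeded at OD 0.01 in PMG+AL medium with 23 nL pinned compound. Grown 24 h at 30 degrees; viability read by BacTiter-Glo luminescence after 5 min.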
Numbers without * were called inactive. Most compounds without a hit are left out; they make up all but 3.7% or so of the library. Unless noted, calls follow the shape of the dose curve; as a rule, active = well fitted curve in the direction sought with a large enough effect; inconclusive = small, poorly fitted or top-dose-only effect, or another doubt; inactive = no such curve, though single readings can be large; an effect the other way counts as inactive or inconclusive. % is scaled to controls: 0 for no effect and ±100 for the full control effect; potency is read from the fitted curve at half-maximal effect.

For CC1CCN(CC(CS(=O)(=O)c2ccc([N+](=O)[O-])cc2)N2CCC(C)CC2)CC1 (centres undefined) the results were Sm TGR block 2.5µM*, FMDV antiviral 28µM*, Tb PYK inh 4% and RE007 growth inh 2%.
`O=C1C=C(N2CCN(C3=CC(=O)CCC3)CC2)CCC1` gave Sm TGR block 20µM*, FMDV antiviral 0%, Tb PYK inh -6% and RE007 growth inh 0%.
`COc1ccc(NC(=O)CC(C(=O)O)C(C)c2ccccc2)cc1` (centres undefined) gave Sm TGR block 5%, FMDV antiviral -11%, Tb PYK inh 5% and RE007 growth inh 9%.
For COCCn1c(C)cc(O)c(C(c2ccc(OC)cc2)N2CCCCC2)c1=O (centres undefined) the results were Sm TGR block inconclusive, FMDV antiviral -15% and Tb PYK inh 0%.
CCc1noc(C)c1C(=O)N1CCOc2ccc(CN3CCN(c4ccccn4)CC3)cc2C1 was read as FMDV antiviral -10%.
`O=C(COc1ccccc1[N+](=O)[O-])Nc1ccc(N2CCN(C(=O)c3cccs3)CC2)cc1` gave Sm TGR block 1%, FMDV antiviral 13µM*, Tb PYK inh -1% and RE007 growth inh 12%.
Screening Cc1oc(-c2ccccc2NC(=O)c2ccccc2)nc1CNC(=O)c1cccc(-n2cccn2)c1 returned FMDV antiviral 1%.
For O=C1CC(CC(=O)N2CC3CCCC2C3)(c2cccc(F)c2)C(=O)N1Cc1cccnc1 (centres undefined) the results were FMDV antiviral 14%.
Screening Oc1cccc(C(Nc2ccccn2)c2ccc3cccnc3c2O)c1Cl (centres undefined) returned Sm TGR block 3.2µM*, FMDV antiviral -24% and Tb PYK inh 87%.
For CC(Nc1ccc(N2CCOCC2)cc1)C(=O)N1c2ccccc2CC1C (centres undefined) the results were Sm TGR block 79µM*, FMDV antiviral -1%, Tb PYK inh inconclusive and RE007 growth inh -19%.
For O=C(O)C1=C[C@@H](c2ccc(C(F)(F)F)cc2)C[C@@H](OCc2ccc(CO)cc2)O1 the results were Sm TGR block 40µM*, FMDV antiviral 2%, Tb PYK inh -14% and RE007 growth inh 3%.
Screening Cc1ccc(-n2c(SCC(=O)Nc3c(C)cccc3C)nc(O)c(C)c2=O)cc1 returned Sm TGR block 0%, FMDV antiviral -16% and Tb PYK inh 6%.
For Cc1oc(-c2ccccc2F)nc1CS(=O)(=O)CC(=O)N1CCCCCC1 the results were Sm TGR block 11µM*, FMDV antiviral -23%, Tb PYK inh 4% and RE007 growth inh -3%.
Screening OC(COCc1cccs1)CN1CCCCCC1 (centres undefined) returned Sm TGR block -31%, FMDV antiviral -22%, Tb PYK inh -13% and RE007 growth inh -6%.
COc1ccc2[nH]c(C)c(CN3CCCCC3)c(=O)c2c1 was read as Sm TGR block 10%, Tb PYK inh -1% and RE007 growth inh -2%.
`COc1ccc(C2=NO[C@@](CC(=O)O)(C(=O)Nc3ccc4c(c3)OCCO4)C2)cc1` gave Sm TGR block 22µM*, FMDV antiviral 6%, Tb PYK inh -5% and RE007 growth inh -9%.
For Cc1ccc(-c2nc3ncccn3c2Nc2ccc3c(c2)OCCO3)o1 the results were Sm TGR block 50µM*, FMDV antiviral 35%, Tb PYK inh 2% and RE007 growth inh 10%.
Screening CS(=O)(=O)c1nc(-c2ccccc2)cc(C(F)(F)F)n1 returned Sm TGR block 10µM*, FMDV antiviral 7.9µM*, Tb PYK inh 0% and RE007 growth inh -7%.
For CCCCCn1c(CN2CCN(c3cc(Cl)ccc3C)CC2)nc2c1c(=O)[nH]c(=O)n2C the results were Sm TGR block 2%, FMDV antiviral 28µM*, Tb PYK inh 7% and RE007 growth inh 0%.
For Nc1ccc2c(c1)OC1(CCCCC1)O2 the results were Sm TGR block 14µM*, FMDV antiviral 20%, Tb PYK inh -9% and RE007 growth inh -4%.
`Cc1ccc(-c2cc(-c3ccccc3)cc(-c3ccccc3)[n+]2-c2ccccc2)cc1` gave Sm TGR block -1%, FMDV antiviral 7.1µM*, Tb PYK inh -3% and RE007 growth inh -17%.
Cc1cc(NS(=O)(=O)c2ccc(NC(=S)NC(=O)c3ccc(Br)cc3)cc2)no1 was read as Sm TGR block 50µM*, FMDV antiviral 15%, Tb PYK inh -10% and RE007 growth inh -4%.
`Cc1cccc(Cn2c(=O)n(CCc3ccccc3)c(=O)c3sc4ccccc4c32)c1` gave Sm TGR block -9%, FMDV antiviral 1% and Tb PYK inh 0%.
